Compound activity (PubChem BioAssay)
PLCb3 inh: human PLC-beta3 inhibitors, primary screen, biochemical, fluorescence | inhibition, % at 12.2 µM | hit rate 0.18% among 370,000 | Purified PLC-beta3, fluorogenic substrate | 1-phosphatidylinositol 4,5-bisphosphate phosphodiesterase beta-3 (Homo sapiens), Q01970 | AID 720704, 2013; in the data active = inhibition above about 11%;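 also: 0% = median of compound wells on plate and 100% = full blocker control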
PLC-gamma1 inh: PLC-gamma1 enzyme inhibitors, primary screen, biochemical, fluorescence, purified enzyme; 1-phosphatidylinositol 4,5-bisphosphate phosphodiesterase gamma-1 (Homo sapiens), P19174; fluorogenic substrate; inhibition, % at 12.2 µM; hit rate 0.84% among 370,000; AID 720700, 2013; in the data active = inhibition above about 9.5%
Target sequence (P19174 whole entry, looked up): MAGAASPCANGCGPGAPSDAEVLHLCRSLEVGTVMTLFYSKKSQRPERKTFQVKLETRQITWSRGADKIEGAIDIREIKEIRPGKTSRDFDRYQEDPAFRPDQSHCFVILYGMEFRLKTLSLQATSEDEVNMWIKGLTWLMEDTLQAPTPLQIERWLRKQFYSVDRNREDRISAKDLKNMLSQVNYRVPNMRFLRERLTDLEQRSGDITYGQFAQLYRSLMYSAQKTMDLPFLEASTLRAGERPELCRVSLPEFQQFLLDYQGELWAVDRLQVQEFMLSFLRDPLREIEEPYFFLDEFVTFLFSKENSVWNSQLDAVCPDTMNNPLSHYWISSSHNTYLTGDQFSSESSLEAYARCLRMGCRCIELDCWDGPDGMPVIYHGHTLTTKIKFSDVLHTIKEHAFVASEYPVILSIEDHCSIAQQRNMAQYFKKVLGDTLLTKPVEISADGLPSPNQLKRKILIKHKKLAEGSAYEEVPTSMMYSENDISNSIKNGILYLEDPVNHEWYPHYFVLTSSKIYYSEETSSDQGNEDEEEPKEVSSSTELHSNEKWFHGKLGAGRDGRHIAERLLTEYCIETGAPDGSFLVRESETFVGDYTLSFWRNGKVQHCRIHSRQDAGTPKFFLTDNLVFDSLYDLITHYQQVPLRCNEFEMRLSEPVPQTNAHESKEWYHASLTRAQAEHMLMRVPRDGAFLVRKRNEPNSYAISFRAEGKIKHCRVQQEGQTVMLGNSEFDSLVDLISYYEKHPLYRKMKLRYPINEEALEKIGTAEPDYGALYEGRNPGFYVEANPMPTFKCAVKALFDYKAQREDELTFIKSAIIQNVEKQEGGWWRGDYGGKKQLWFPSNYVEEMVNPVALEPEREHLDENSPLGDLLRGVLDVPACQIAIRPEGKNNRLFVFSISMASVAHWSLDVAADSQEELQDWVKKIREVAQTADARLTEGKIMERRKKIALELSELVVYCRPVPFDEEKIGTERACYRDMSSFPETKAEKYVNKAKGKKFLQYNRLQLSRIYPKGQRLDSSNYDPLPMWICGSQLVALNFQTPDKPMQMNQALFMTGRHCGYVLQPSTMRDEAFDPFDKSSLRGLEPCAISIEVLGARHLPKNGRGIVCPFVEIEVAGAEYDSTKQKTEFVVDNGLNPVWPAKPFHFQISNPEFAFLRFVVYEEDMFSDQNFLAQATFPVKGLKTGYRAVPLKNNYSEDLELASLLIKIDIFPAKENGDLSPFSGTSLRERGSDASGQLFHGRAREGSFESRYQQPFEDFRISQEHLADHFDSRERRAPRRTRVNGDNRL
KLK7 zymogen act: proKLK7 zymogen activators, primary screen, biochemical, fluorescence intensity; activation, % at 7 µM; purified proKLK7, EDANS-DABCYL substrate fluorescence; 100% is mature enzyme control, 0% vehicle; Kallikrein-7 (Homo sapiens), P49862; hit rate 0.9% among 370,000;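 active = activation above the mean of all tested compounds plus 3 SD, computed per campaign excluding outliers beyond control limits, cut at about 13% in these data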
ADAM17 inh: ADAM17 inhibitors, primary screen, biochemical, QFRET; hit rate 0.83% among 370,000; Disintegrin and metalloproteinase domain-containing protein 17 (Homo sapiens), P78536; inhibition, % at 6.95 µM; recombinant ADAM17, EDANS/DABCYL FRET peptide cleavage;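 active = inhibition above the mean of compounds lying between control limits plus 3 SD, set per campaign, cut at about 8.5% in these data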;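 also: 0% = DMSO-only wells as the low control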
ADAM10 inh: human ADAM10 inhibitors, primary screen, biochemical, QFRET, HTS | Disintegrin and metalloproteinase domain-containing protein 10 (Homo sapiens), O14672 | recombinant ADAM10, EDANS/DABCYL FRET peptide cleavage, 3 h | inhibition, % at 7 µM | hit rate 0.62% among 370,000 | AID 720582, 2013;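 active = inhibition above a per-campaign cutoff equal to the mean of compounds falling between control-based bounds plus 3 SD, cut at about 20% in these data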;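 also: 0% = DMSO wells while the 100% control is not disclosed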
HGIII-sPLA2 inh: human group III sPLA2 inhibitors, primary screen, biochemical, QFRET, BODIPY PC-A2 liposome substrate; hit rate 0.56% among 370,000; Group 3 secretory phospholipase A2 (Homo sapiens), Q9NZ20; AID 743126, 2013; QFRET BODIPY PC-A2 liposome hydrolysis, fluorescence; inhibition, % at 12.2 µM;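 active = inhibition above mean plus 3 SD of compounds lying within the high and low control bounds, cut at about 19% in these data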;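 also: 0% = median of test compound wells and 100% = no enzyme DMSO wells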
ADAM10 ctr: ADAM10 inhibitors, counter-screen for ADAM17 exosite inhibitor project, biochemical, FRET, human ADAM10; shares compounds with ADAM17 inh; recombinant ADAM10, EDANS/DABCYL FRET peptide cleavage, 3 h; hit rate 47% among 2,900; inhibition, % at 6.95 µM;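 active = mean inhibition over the triplicate runs exceeds the activity threshold set in the earlier primary screen, cut at about 20% in these data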;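 also: 0% = DMSO wells and 100% = marimastat wells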
ADAM17 confirm: ADAM17 inhibitors, hit retest, confirmation, biochemical, QFRET peptide cleavage. shares compounds with ADAM17 inh. recombinant ADAM17, EDANS/DABCYL QFRET peptide cleavage. inhibition, % at 6.95 µM. hit rate 65% among 2,900. AID 743257, 2014;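 active = mean inhibition across replicates above the hit cutoff set in the primary screen, cut at about 8.5% in these data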;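 also: 0% = DMSO wells and 100% = marimastat wells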
* = called active by the depositor. Sampled rows, rich in hits. Any-hit rate of the full collection: about 3.4%.

`O=C1c2ccccc2C(=O)N1CCc1nc2ccccc2c(=O)n1CCCn1ccnc1` gave PLCb3 inh 2, PLC-gamma1 inh -2, KLK7 zymogen act 0, ADAM17 inh -3, ADAM10 inh -5 and HGIII-sPLA2 inh -7.
`O=C(NCCc1cccs1)C1CC(c2cccc([N+](=O)[O-])c2)=NO1` (stereo unspecified) gave PLCb3 inh -1, PLC-gamma1 inh 0, KLK7 zymogen act 0, ADAM17 inh -4, ADAM10 inh -5 and HGIII-sPLA2 inh 4.
Cc1ccc(Cn2ccc(=O)c(OCc3c(Cl)cccc3Cl)c2C)cc1 was read as PLCb3 inh -2, PLC-gamma1 inh 2, KLK7 zymogen act 0, ADAM17 inh 11*, ADAM10 inh 17, HGIII-sPLA2 inh -8, ADAM10 ctr 15 and ADAM17 confirm 10*.
`CC(C)Nc1nc(Cl)nc(NNC(=O)C(C)Oc2ccccc2)n1` (stereo unspecified) gave PLCb3 inh 4, PLC-gamma1 inh 7, KLK7 zymogen act 0, ADAM17 inh 9.0*, ADAM10 inh 5, HGIII-sPLA2 inh 8, ADAM10 ctr -2 and ADAM17 confirm -2.
Screening CC(C)(C)NS(=O)(=O)c1ccc(CCC(=O)Nc2cc(Cl)ccc2Oc2ccccc2)cc1 returned PLCb3 inh -1, PLC-gamma1 inh -3, KLK7 zymogen act 0, ADAM17 inh 9.7*, ADAM10 inh 19, HGIII-sPLA2 inh -20, ADAM10 ctr 33* and ADAM17 confirm 19*.
Cc1ccc(CCC(=O)Nc2ccc(CC(=O)O)cc2)o1 was read as PLCb3 inh -5, PLC-gamma1 inh 2, KLK7 zymogen act 1, ADAM17 inh -1, ADAM10 inh 4 and HGIII-sPLA2 inh -8.
For CCOC(=O)c1cc2c(c(-c3cccc(C#Cc4ccc(OC)c(OC)c4)c3)n1)[C@@H](CCO)N(S(=O)C(C)(C)C)C2 (stereo partly specified) the results were PLCb3 inh -21, PLC-gamma1 inh -7, KLK7 zymogen act 1, ADAM17 inh 8.8*, ADAM10 inh 16, HGIII-sPLA2 inh -14, ADAM10 ctr 12 and ADAM17 confirm 10*.
For COc1ccc([N+](=O)[O-])cc1NC(=O)C(C)OC(=O)c1cccnc1 (stereo unspecified) the results were PLCb3 inh 5, PLC-gamma1 inh 2, KLK7 zymogen act 0, ADAM17 inh -1, ADAM10 inh 2 and HGIII-sPLA2 inh -2.
CCC(C)Sc1ccc([C@@H]2[C@@H]3C(=O)N(CC)C(=O)[C@@H]3[C@]3(C(=O)OC)CCCCN23)cc1OC (stereo partly specified) was read as PLCb3 inh -10, PLC-gamma1 inh -1, KLK7 zymogen act 3, ADAM17 inh 9.2*, ADAM10 inh 13, HGIII-sPLA2 inh -10, ADAM10 ctr -3 and ADAM17 confirm 7.
Screening CC1CCc2c(C(=O)Oc3cccc(-n4cnnn4)c3)csc2C1 (stereo unspecified) returned PLCb3 inh -6, PLC-gamma1 inh -2, KLK7 zymogen act 0, ADAM17 inh 8.8*, ADAM10 inh 19, HGIII-sPLA2 inh -14, ADAM10 ctr 15 and ADAM17 confirm 11*.
For COc1cc(NC(=O)c2ccc(S(=O)(=O)N(C)c3ccccc3OC)cc2)cc(OC)c1 the results were PLCb3 inh 2, PLC-gamma1 inh 3, KLK7 zymogen act 0, ADAM17 inh 9.4*, ADAM10 inh 19, HGIII-sPLA2 inh -23, ADAM10 ctr 25* and ADAM17 confirm 13*.
Screening O=C(Nc1ccccc1)C1CCCCC1 returned PLCb3 inh 3, PLC-gamma1 inh 5, KLK7 zymogen act 0, ADAM17 inh 2, ADAM10 inh -11 and HGIII-sPLA2 inh 11.
O=C(NCc1ccccc1)/C(=C\c1ccccc1)NC(=O)c1ccco1 was read as PLCb3 inh -12, PLC-gamma1 inh -5, KLK7 zymogen act 0, ADAM17 inh -2, ADAM10 inh 1 and HGIII-sPLA2 inh 1.
CCCCCN(C(=O)CCc1cn(CCCCC)c2ccccc12)c1ccc(Oc2cccnc2)cc1 was read as PLCb3 inh 0, PLC-gamma1 inh -4, KLK7 zymogen act 0, ADAM17 inh -3, ADAM10 inh -2 and HGIII-sPLA2 inh -11.
`CCC(Oc1ccc2c(=O)c(-c3ccccc3OC)coc2c1)C(=O)OCc1ccccc1` (stereo unspecified) gave PLCb3 inh 0, PLC-gamma1 inh 7, KLK7 zymogen act 1, ADAM17 inh 11*, ADAM10 inh 17, HGIII-sPLA2 inh -8, ADAM10 ctr 27* and ADAM17 confirm 12*.
Screening CC(=O)Nc1ccc(Nc2cc(C(C)C)nc3c(-c4ccccc4)c(C)nn23)cc1 returned PLCb3 inh inactive, PLC-gamma1 inh -429, KLK7 zymogen act -24, ADAM17 inh -42, ADAM10 inh -73 and HGIII-sPLA2 inh 9.
Screening CN(Cc1ccccc1)C(=O)c1ccc(NC(=O)Cc2ccc(NC(=O)C3CCCN(C(=O)CCc4ccccc4)C3)cc2)cc1 (stereo unspecified) returned PLCb3 inh 2, PLC-gamma1 inh 0, KLK7 zymogen act 1, ADAM17 inh 9.4*, ADAM10 inh 11, HGIII-sPLA2 inh -40, ADAM10 ctr 21* and ADAM17 confirm 11*.
`C=C(C)COc1ccc2c(C)c(CC(=O)N3C[C@H]4C[C@@H](C3)c3cccc(=O)n3C4)c(=O)oc2c1` gave PLCb3 inh -98, PLC-gamma1 inh -72, KLK7 zymogen act 4, ADAM17 inh -229, ADAM10 inh inactive and HGIII-sPLA2 inh 5.
For c1nc(NC[C@@H]2CCCO2)c2cc(-c3ccc4c(c3)OCO4)ccc2n1 the results were PLCb3 inh -169, PLC-gamma1 inh -113, ADAM17 inh -29, ADAM10 inh -76 and HGIII-sPLA2 inh 4.
